# Hits are enriched below; roughly 4% of the tested compounds scored in any of these assays.
# TRHR agonist = agonists of human TRH receptor; AID 493084; P34981; 0.18% of 360,000 active; TRHR cells, calcium flux fluo-8, FDSS agonist mode; activation, % at 2 µM; further: 0% is about no effect
#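 Agonist-mode FDSS calcium read (Ex 480/Em 530, 1 s cycles) in 1536-well TRHR cells with fluo-8 dye, after 10-cycle baseline and 23 nL compound addition; TRH at EC20 (10 nM final) added afterwards for the enhancer phase.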
# D1 ag = agonists of human D1 dopamine receptor. P21728. HEK293 T-REx D1 cells, calcium flux, agonist mode. activation, % at 2 µM. 1% of 360,000 active. AID 504660; further: 0% is about no effect
# Target sequence (P21728 whole entry, looked up): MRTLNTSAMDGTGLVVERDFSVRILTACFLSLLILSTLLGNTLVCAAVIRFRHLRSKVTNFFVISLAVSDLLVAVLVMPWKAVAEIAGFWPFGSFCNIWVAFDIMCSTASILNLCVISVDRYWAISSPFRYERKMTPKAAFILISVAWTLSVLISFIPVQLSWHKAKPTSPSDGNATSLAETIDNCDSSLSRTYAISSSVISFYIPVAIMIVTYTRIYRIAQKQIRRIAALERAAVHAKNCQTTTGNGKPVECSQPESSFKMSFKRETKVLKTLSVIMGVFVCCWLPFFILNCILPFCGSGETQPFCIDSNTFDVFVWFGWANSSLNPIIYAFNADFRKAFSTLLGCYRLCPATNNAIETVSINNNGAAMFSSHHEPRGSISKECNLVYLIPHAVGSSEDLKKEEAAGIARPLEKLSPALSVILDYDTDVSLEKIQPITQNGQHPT
#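 Inducible HEK293 T-REx D1 cells, force-coupled to calcium signalling, were plated at 4000 cells/well with tetracycline and held overnight at 30 C. After no-wash calcium dye loading, compound-evoked calcium rise over 180 s flagged agonists.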
# D1 PAM = human D1 dopamine receptor positive modulation. P21728. HEK293 TREx D1 cells, calcium flux, dopamine EC20 potentiation. potentiation, % at 10 µM. 0.036% of 360,000 active. AID 504651; in the data active means potentiation above about 30%; further: 0% is about no effect
# D1 antagonist = blocks dopamine activation of the human D1 receptor; P21728; HEK293 TREx D1 cells, calcium flux, dopamine EC80; stronger effect = lower value; activity change, negative = inhibition, % at 10 µM; 3.2% of 360,000 active; AID 504652; in the data active means activity change below about -30%; further: on the % scale 0 is the no-effect control and ±100 the full control effect
#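 Compound effects on dopamine-evoked calcium signalling were measured in tetracycline-induced HEK293 Trex D1 cells. Dopamine at EC80 followed a 180 s compound pre-read, and fluorescence was tracked kinetically for 180 s more.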
# GRP78 ERSR act = induces the endoplasmic reticulum stress response in human glioma cells | U87-MG GRP78 promoter luciferase reporter, 16 h | Potency, µM, inactives show at the highest dose activation, hits mostly activators | 0.02% of 420,000 active; active means well fitted activation curve with a large enough effect; further: potency means the concentration at half of the fitted maximal effect; series mostly up to about 76 µM; % of control where 0% means no effect; nearly all actives have a fitted effect of over 35% in size
#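 Stably transfected U87-MG glioma cells carrying a GRP78-based luciferase sensor; 16 h compound incubation. Luminescence end-point read 10 min after Bright-Glo addition at room temperature.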
# TRHR enhancer = allosterically enhances the human TRH receptor; P34981; TRHR cells, fluo-8 calcium fluorescence, EC20 TRH enhancement; enhancement, % at 2 µM; 0.66% of 360,000 active; in the data active means enhancement above about 30%; further: 0% is about no effect
#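 TRHR-expressing cells loaded with fluo-8 calcium dye were read kinetically (ex 480/em 530) during compound addition, then stimulated with an EC20 of TRH (10 nM final). Enhancement of the Gq-mediated intracellular calcium response was scored.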
# * marks the source's active call; other numbers are inactive results; . = not tested or not shown. Unless noted, no stated cut-off is given here; in the data, active means activation above about 30%; inactive means the rest.
SMILES,TRHR agonist,D1 ag,D1 PAM,D1 antagonist,GRP78 ERSR act,TRHR enhancer
O=C(CN1CCN(S(=O)(=O)N2CCCCC2)CC1)Nc1ccc(Cl)c(Cl)c1,-1,43*,-13,-79*,-4%,-2
O=C(C[C@@H]1C[C@@H]2c3cc(NC(=O)C4CCC4)ccc3O[C@@H]2[C@@H](CO)O1)NCc1ccc(Cl)cc1,.,.,.,.,-6%,.
Cc1cccc(C(=O)NC(=S)NNC(=O)COc2ccc(Cl)cc2)c1,-1,4,6,3,2%,-4
COC(=O)c1ccc(COc2ccc(C(C)(C)C)cc2)o1,0,2,-4,-16,-9%,4
CCOc1ccc(-c2nnc(SCC(=O)Nc3cccc(Cl)c3C)o2)cc1,1,22,0,-35*,.,0
COc1ccc(S(=O)(=O)N2CCN(C(=S)NC3CCCCC3)CC2)cc1,0,0,-8,.,-1%,17
CC(=O)NCCNC(=O)c1ccc2c(=O)n(CCc3ccccc3)c(=O)[nH]c2c1,0,0,-2,-67*,-1%,6
CCN1CCN(c2ccc(NC(=O)c3cc(S(=O)(=O)N4CCCC4)ccc3Cl)cc2)CC1,1,3,-13,-42*,0%,0
CNCc1ccccc1OCc1ccccc1F,1,5,-4,-4,-3%,-1
CC(C)CCNC(=O)c1ccc(NC(=O)C2=CSCCO2)cc1,0,4,-1,26,1%,0
Cc1ccc(-n2c(C)cc(/C=N/Nc3ccc([N+](=O)[O-])cn3)c2C)cc1,2,6,-11,-46*,2%,-4
O=C(c1ccco1)N1CCN(C(c2cccs2)c2sc3ncnn3c2O)CC1 (configuration not stated),0,2,-3,8,-3%,1
O=C(N/C(=C/c1cccnc1)C(=O)N1CCOCC1)c1ccccc1,1,2,-7,-1,-2%,2
Clc1ccc(Cc2nc(-c3ccncc3)no2)cc1,-1,11,1,-36*,3%,-2
Cc1ccccc1CNc1ncnc2cc(Cl)ccc12,0,6,2,-7,-2%,-2
COc1ccc(CCOC(=O)c2cccc(NC(C)=O)c2)cc1,-1,6,-3,-13,0%,-4
CC(C)NS(=O)(=O)c1ccc(NC(=O)C(C)OC(=O)CCCOc2ccccc2)cc1 (configuration not stated),0,13,-8,-20,-5%,30*
COc1cccc(-n2nnc3c(=O)n(Cc4cccc(F)c4)cnc32)c1,0,1,-2,-9,0%,10
O=C(COc1ccc(Cl)cc1)Nc1ccc2nc(SCC(=O)N3CCOCC3)sc2c1,1,11,-2,-36*,-4%,-1
CCOc1ccc(NC(=O)CN(C)Cc2ccc3c(c2)OCO3)cc1S(=O)(=O)N1CCCC1,-1,0,-6,-35*,-3%,-13
CCNC(=O)NC(=O)CN(C)c1ccccc1,0,1,-5,-13,-2%,34*
CC(=O)c1cccc(NC(=O)CSc2nc3c(=O)n(C)c(=O)n(C)c3n2C)c1,0,-2,-2,.,-1%,34*
COc1ccc(CCNC(=O)Cn2c(-c3cccs3)cc3cc(F)ccc32)cc1OC,-1,4,-4,-17,-2%,-6
CC1CN(C(=O)CCC(=O)NCc2cccc(Cl)c2)c2ccccc2S1 (configuration not stated),1,4,-8,-32*,.,-10
Cc1cc2c(c(=O)o1)[C@@H](O)[C@H]1O[C@@H]1C2=O,.,.,.,.,-2%,.
SMILES,TRHR agonist,D1 ag,D1 PAM,D1 antagonist,GRP78 ERSR act,TRHR enhancer
c1ccc(-c2noc(CSc3nnnn3-c3ccccc3)n2)cc1,1,13,-5,-43*,2%,-7
CCC(=O)c1c[nH]c(C(=O)NCc2cccs2)c1,0,1,-2,6,-4%,1
Cc1c(NC(=O)CSc2nnc(COc3ccccc3)n2-c2ccccc2)c(=O)n(-c2ccccc2)n1C,-2,0,1,2,-2%,2
N#Cc1ccc(Cl)cc1NC(=O)COC(=O)[C@H](CCC(N)=O)NC(=O)c1ccc(F)cc1,-1,2,1,-32*,-5%,-4
CC(=O)OC[C@@H]1O[C@H](C/C=N\OCC[C@H]2C=C[C@H](OC(C)=O)[C@@H](COC(C)=O)O2)C=C[C@@H]1OC(C)=O,.,.,.,.,-3%,.
O=C(O)CC1c2ccccc2C=Cc2ccccc21,0,0,-6,-32*,1%,-2
COc1ccc(C(=O)NCCc2c[nH]c3ccc(OC)cc23)cc1,0,0,-1,-13,-1%,-2
Cc1ccn(-c2n[nH]c(C)c2[N+](=O)[O-])n1,0,8,20,4,-6%,3
CC1CC(=O)Nc2ccccc2N1C(=O)Nc1ccc(F)cc1F (configuration not stated),0,2,-1,-1,0%,0
Cc1cc(C)cc(OCCn2c(C3CC(=O)N(c4ccccc4Cl)C3)nc3ccccc32)c1 (configuration not stated),-1,7,-1,12,-1%,-7
Cc1cnc(C(=O)OCC(=O)c2ccc(F)cc2)cn1,0,2,1,-10,1%,2
Cc1ccsc1/C=N/N1CCN(C2c3ccccc3-c3ccccc32)CC1,1,1,1,-9,-5%,-2
CCOC(=O)C1CCCN(Cc2ccc(-c3ccccc3)cc2)C1 (configuration not stated),-1,4,5,-17,0%,2
CCCc1nnc(SCCSc2nnc(CCC)n2N)n1N,-1,12,-1,-32*,-6%,2
Cc1cc([N+](=O)[O-])cc(C)c1OCC(=O)N/N=C/c1ccc(OC(=O)c2ccccc2Br)cc1,0,4,-4,-33*,4%,-7
CC(CC(=O)N1CCN(c2cccc(Cl)c2)CC1)S(=O)(=O)c1ccc2c(c1)NC(=O)CO2 (configuration not stated),0,10,-6,-15,-4%,-2
Cc1cc(C)cc(OCC(=O)Nc2nc3c(s2)CC(C(C)(C)C)CC3)c1 (configuration not stated),-1,8,-1,-75*,-1%,1
Cc1nc2c(C#N)cnn2c2c1CCNN2C,0,-2,-6,.,0%,-5
O=C(O)Cn1cnc2c(oc3ccccc32)c1=O,0,2,-6,7,-4%,11
Cc1ccc(CNC(=O)c2ccc(S(=O)(=O)N3CCCCCC3)cc2)cc1,.,.,.,.,-2%,.
COCCCNCCCCOc1ccc(Br)cc1C,1,37*,-18,-35*,-4%,1
COC(=O)c1ccc(CN=C(NS(=O)(=O)c2ccccc2)c2ccccc2)cc1,.,.,.,.,-4%,.
O=C(Cn1c(S(=O)(=O)Cc2ccccc2)nc2ccccc21)N1CCCCC1,-1,4,.,-35*,-3%,9

# Screening data: PubChem BioAssay, National Center for Advancing Translational Sciences (NCATS)
